# High-throughput results from PubChem BioAssay.
# LmPK inh: LmPK (Leishmania mexicana) enzyme inhibition; purified LmPK, Kinase-Glo ATP luminescence, 1 h; Potency, µM (series often up to 57.5 µM), for the others: at the top dose activity change, negative = inhibition, usual class: inhibitors; 0.37% of 290,000 active; AID 1721; further: potency means the concentration at half of the fitted maximal effect; on the % scale 0 is the no-effect control and ±100 the full control effect
#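 qHTS format; LmPK 0.1 nM; substrates PEP 0.5 mM and ADP 0.1 mM. One-hour room-temperature incubation, then coupled luciferase luminescence; 0.5 nM enzyme wells mark activation.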
# Sm TGR block: inhibitors of Schistosoma mansoni thioredoxin glutathione reductase; purified TGR, DTNB reduction, TNB absorbance 405 nm; Potency, µM (doses to about 114 µM), for inactives: top-dose activity change, negative = inhibition, usual class: inhibitors; 3% of 360,000 active; Q962Y6; further: potency means the concentration at half of the fitted maximal effect; on the % scale 0 is the no-effect control and ±100 the full control effect; nearly all actives have a fitted effect of over 60% in size
#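 TGR 20 nM + NADPH 100 uM (dispensed conc.), cpd preinc 15 min RT; start with NADPH (500 uM addition) then DTNB (15 mM addition). Kinetic TNB absorbance, 405 nm filter. Four-parameter Hill fit across titration.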
# TbPYK inhibitor: blocks Trypanosoma brucei pyruvate kinase; Potency, µM (highest dose often 76.8 µM), for inactives: top-dose activity, negative = inhibition, usual class: inhibitors; AID 624173; Q57TT1; TbPYK enzyme, Kinase-Glo Plus ATP luminescence, 45 min; 0.12% of 410,000 active; further: potency means the concentration at half of the fitted maximal effect; on the % scale 0 is the no-effect control and ±100 the full control effect; nearly all actives have a fitted effect of over 50% in size
#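 Screened from lowest to highest concentration, compounds were pinned into TbPYK/substrate mixtures, and ADP (130 uM final) was added. Plates sat at room temperature for 45 min prior to Kinase-Glo Plus detection by luminescence.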
# Cycloheximide cs: affects cycloheximide protein synthesis inhibition readout, counter-screen. cell reporter, cycloheximide protein synthesis inhibition counterscreen. max response, %. 12% of 300,000 active; in the data active means max response mostly above about 13%, no sharp cut-off; inactive means mostly below about 14%; further: read at 38.3 µM for the half of the compounds with a filed dose; 0% is about no effect
# Shiga inhibitor: Shiga toxin inhibition. AID 2315. Vero cells, Shiga toxin protein synthesis inhibition reporter. inhibition, % at 38.7 µM. 9.2% of 290,000 active; in the data active means inhibition mostly above about 28%, no sharp cut-off; inactive means mostly below about 43%; further: 0% is about no effect
# FBPA Giardia inh: blocks Giardia fructose-bisphosphate aldolase activity. Potency, µM (top dose mostly 59.6 µM), without a hit: at the highest dose activity, negative = inhibition, actives largely listed as inhibitors. 0.71% of 290,000 active. purified Giardia FBPA. A8B2U2. AID 2451; further: potency means the concentration at half of the fitted maximal effect; on the % scale 0 is the no-effect control and ±100 the full control effect; nearly all actives have a fitted effect of over 55% in size
# Target sequence (A8B2U2 whole entry, looked up): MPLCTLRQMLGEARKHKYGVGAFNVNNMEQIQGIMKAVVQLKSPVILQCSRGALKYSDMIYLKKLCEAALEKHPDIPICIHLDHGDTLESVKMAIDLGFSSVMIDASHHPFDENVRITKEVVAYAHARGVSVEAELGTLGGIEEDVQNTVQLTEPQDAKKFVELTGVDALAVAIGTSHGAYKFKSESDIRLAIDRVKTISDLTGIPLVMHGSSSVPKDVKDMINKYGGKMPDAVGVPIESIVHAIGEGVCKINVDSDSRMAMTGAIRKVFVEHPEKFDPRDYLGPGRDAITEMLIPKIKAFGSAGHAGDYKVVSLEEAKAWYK
#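 40 nM FBPA preincubated 10 min at RT with compound (up to 57.5 uM final), then substrate plus GAPDH/TPI/NAD/arsenate coupling and diaphorase/resazurin added. Fluorescence read after 20 min at RT, 525/598 nm.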
# An asterisk follows results filed as active; ? = inconclusive; / = no result shown; [ ] = remark or other dose. The sample as a whole holds a higher share of hits than the screen did. Unless noted, the call rests on the fitted dose curve; in most records, active means well fitted curve in the direction sought with a large enough effect; inconclusive means small, poorly fitted or top-dose-only effect, or another doubt; inactive means no such curve, though single readings can be large; an effect the other way counts as inactive or inconclusive.
SMILES,LmPK inh,Sm TGR block,TbPYK inhibitor,Cycloheximide cs,Shiga inhibitor,FBPA Giardia inh
COc1ccc2nc(NC(=O)CN3CCOCC3)sc2c1,11%,-8%,4%,58*,24,-2%
O=C1/C(=C\c2ccc(O)cc2)SC(=S)N1/N=C/c1ccc(O)cc1,-9%,-24%,1%,12*,26,-1%
Cc1ccc(C)c(OCc2nc(-c3cccnc3)no2)c1,0%,1%,3%,10,30,-2%
COc1ccccc1Cc1c(-c2ccc(F)cc2)nc2cc(C)c(Br)c(C)n12,/,/,0%,/,/,/
O=C(CSc1nnc(NC(=O)Cc2ccccc2)s1)NCC1CCCO1 (centres undefined),13%[11.5 µM],1%,-12%,-3,-4,8%
COc1ccccc1OCC(=O)NCCC1=CCCCC1,-2%,-2%,-1%,-2,17,-1%
O=C(/C=C/c1ccccc1F)c1ccoc1,-12%,?,-13%,26*,123*,11%
COc1ccc(N(C(C)C(=O)NCc2ccco2)S(C)(=O)=O)cc1 (centres undefined),4%,25µM*,-19%,-2,-5,-11%
COc1ccc(C(=O)OC(C)CN2CCN(C)CC2)cc1 (centres undefined),1%,9%,-2%,12*,36,?
Cn1c(N)c(C(=O)CCl)c(=O)n(C)c1=O,7%,25µM*,4%,-3,22,16%
CC(=O)c1ccc(NC(=O)c2sc(-n3nc(C)c(Cc4ccc5c(c4)OCO5)c3C)nc2C)cc1,/,-11%,-10%,/,/,/
CCCCCN1CC(O)=C(c2nc3ccccc3[nH]2)C1=N,-1%,7%,5%,36*,30,3%
N/C(=N\OC(=O)C1CCCCC1)c1ccncc1,-6%,-7%,-2%,11*,30*,3%
CCN(CC)C(=O)C1=C(C)N(CCC2=CCCCC2)C(=O)C(CC(=O)NCc2cccc3ccccc23)C1 (centres undefined),/,/,8%,/,/,/
CCCCc1nn2c(=O)cc(COC(=O)c3cccc(NC(=O)c4cccs4)c3)nc2s1,/,-2%,-1%,/,/,/
O=C(CN1CCCc2ccccc21)N1CCc2ccccc21,-3%,-15%,-3%,28*,48*,-2%
O=C1CCC(C(=O)OCC(=O)Nc2ccc(Cl)cc2C(F)(F)F)=NN1,/,/,1%,/,/,/
COc1cc(CCC(=O)Nc2ccc(C)c(S(=O)(=O)N3CCCCCC3)c2)cc(OC)c1OC,/,-6%,7%,/,/,/
COc1ccc(C(=O)Nc2ccc(C(F)(F)F)n(C)c2=O)cc1,0%,1%,6%,19*,58*,0%
Oc1ccc2ccccc2c1CN1CCOCC1,7%,0.45µM*,4%,7,6,-24%
CCN(CC)S(=O)(=O)c1ccc(C(=O)Nc2cc(C)cc(C)c2)cc1,4%,12%,-1%,-2,-13,0%
CC1CC[C@@]23CCC4(C)[C@@]5(C)CCC6C(C)(C)C(=O)CC[C@@]6(C)C5C=C[C@@]4(OC2=O)C3C1C (some centres undefined),/,/,/,/,/,0%
Cc1cc2nc(-c3ccc(SCC(=O)N4CCN(C(=O)c5ccco5)CC4)nc3)[nH]c2cc1C,-26%,10µM*,-17%,20*,26*,2%
COc1cccc(CC2(CO)CCCN(Cc3ccc(CO)o3)C2)c1 (centres undefined),0%,-26%,1%,1,-6,1%
Cn1c(Cl)nc2ccccc21,-3%,1%,1%,-2,-3,1%
SMILES,LmPK inh,Sm TGR block,TbPYK inhibitor,Cycloheximide cs,Shiga inhibitor,FBPA Giardia inh
Cc1sc(NC(=S)Nc2ccc(F)cc2)c(C(N)=O)c1C,-1%,4%,-21%,-1,48,?
COC(=O)c1c(-c2ccccc2)csc1NC(=O)c1ccco1,6%,-2%,-8%,71*,153*,3%
CCCOc1cccc(C(=O)Nc2cccc3ncccc23)c1,-7%,-10%,3%,-1,-7,11%
COc1ccc(NC(=O)Nc2cnccn2)cc1,0%,-2%,-7%,36*,48*,-1%
O=C(Nc1ccc(Br)cc1)c1cc2ccccn2n1,-6%,-7%,5%,44*,64*,-13%
CCCCOc1ccc(-c2nc(/C=N/c3nccs3)c(O)o2)cc1,6%,-23%,7%,2,2,2%
O=C(Nc1ccc2nc(-c3cccs3)[nH]c2c1)c1ccco1,-7%,-7%,-14%,27*,60*,-16%
CCc1ccccc1N(C)C(=O)c1cc2c(s1)-c1c(C)cccc1OC2,/,-1%,-8%,/,/,/
